D2 ag-1: activates the human D2 dopamine receptor; P14416; HEK293 T-REx D2 cells, calcium flux agonist mode; activation, % at 2 µM; actives 0.53% (n = 340,000);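 active = activation over 3 SD above normal in the single-dose calcium agonist read, cut at about 30% in these data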; also: 0% is about no effect
Target sequence (P14416 whole entry, looked up): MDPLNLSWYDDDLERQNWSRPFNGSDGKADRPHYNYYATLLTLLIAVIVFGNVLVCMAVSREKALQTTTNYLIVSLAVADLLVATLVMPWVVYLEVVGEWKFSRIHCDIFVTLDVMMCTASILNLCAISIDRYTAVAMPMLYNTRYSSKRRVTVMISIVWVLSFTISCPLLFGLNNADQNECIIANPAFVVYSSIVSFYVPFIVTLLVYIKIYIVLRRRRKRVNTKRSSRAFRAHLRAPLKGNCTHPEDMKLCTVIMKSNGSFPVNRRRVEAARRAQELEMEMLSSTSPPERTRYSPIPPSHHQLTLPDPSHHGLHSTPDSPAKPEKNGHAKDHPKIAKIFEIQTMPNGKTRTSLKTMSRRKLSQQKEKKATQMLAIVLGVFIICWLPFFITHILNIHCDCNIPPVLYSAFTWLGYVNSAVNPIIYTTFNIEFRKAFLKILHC
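Tetracycline-induced HEK293 Trex cells with D2 receptor force-coupled to calcium signaling, plated overnight at 30 C and loaded with no-wash calcium dye. Calcium flux read kinetically for 180 s after compound addition; responses flag agonists.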
D2 ag-2: agonists of human D2 dopamine receptor (beta-arrestin); activation, % (test concentration not listed); P14416; actives 0.084% (n = 360,000); DiscoveRx PathHunter D2 beta-arrestin, luminescence, 90 min; 100% = 57 uM dopamine signal; in the data active = activation above about 40%
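Agonist mode: compounds alone added to overnight-plated D2 PathHunter cells for 90 min at 37 C, with 57 uM final dopamine (EC100) defining full response. Beta-arrestin recruitment detected by chemiluminescent reagent, read after 1 h at ambient temperature.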
D2 PAM-1: positively modulates the human D2 dopamine receptor allosterically. HEK293 T-REx D2, calcium flux, EC20 dopamine potentiation. potentiation, % at 10 µM. actives 0.34% (n = 340,000). AID 485347;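 active = potentiation over 3 SD above the plate norm, cut at about 30% in these data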; also: 0% is about no effect
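Potentiation of an EC20 dopamine calcium response measured kinetically over 180 s, after a preceding 180 s compound-only read flagging agonists. Cells: inducible Hek293 Trex D2 line, 4000/well, cultured overnight at 30 C before dye loading.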
D2 PAM-2: human D2 receptor positive allosteric modulation | actives 0.23% (n = 360,000) | P14416 | potentiation, % (test concentration not listed) | DiscoveRx D2 beta-arrestin cells, luminescence, 90 min; 100% = 57 uM dopamine signal; in the data active = potentiation above about 50%
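PathHunter D2 cells, attached overnight at 37 deg C, received compound in DMSO plus dopamine at EC20 (50 nM final) for 90 min at 37 deg C. Beta-arrestin recruitment was read as luminescence after 1 h with detection reagent at ambient temperature.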
D2 antagonist: D2 dopamine receptor (human) antagonism; P14416; AID 485344; HEK293 TREx D2 cells, calcium flux, dopamine EC80; actives 2% (n = 340,000); inhibition, % at 10 µM; in the data active = inhibition above about 30%; inactive = below that, where a call was filed; also: 0% is about no effect
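Calcium mobilization kinetics were recorded at 1 s intervals in tetracycline-induced HEK293 T-REx D2 cells, first for 180 s after compound addition and then 180 s after EC80 dopamine.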
LDHA inh: inhibitors of human lactate dehydrogenase A; P00338; purified LDHA, NADH/diaphorase-resazurin fluorescence; active compounds read low; activity change, % (values are at about 110 or 230 µM); actives 0.15% (n = 480,000); AID 1347041; in the data active = activity change below about -30%;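 also: plate controls were DMSO wells for no effect and wells without enzyme for full effect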
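Human LDH5 at 2 nM final in Tris HCl pH 7.4 with 0.06 mM NADH and 0.2 mM pyruvate, reacted 5 minutes at room temperature. Remaining NADH coupled via diaphorase/resazurin; resorufin fluorescence read at 0 and 20 minutes, normalized to enzyme-free and DMSO wells.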
Starred values were filed as active, the others as inactive; ? = inconclusive; . = not tested or not shown; ! = a repeat was not active. Hits are enriched below; roughly 2.1% of the tested compounds scored in any of these assays.

SMILES	D2 ag-1	D2 ag-2	D2 PAM-1	D2 PAM-2	D2 antagonist	LDHA inh
COc1ccc(CCN(C)C2CCCN(C(=O)CCSC)C2)cc1OC (stereo not given)	0	-4	-15	0	5	1
CCOC(=O)c1nnn(-c2nonc2N)c1CN1CCCCCC1	0	0	-6	-2	15	-5
O=C(NC1CCN(Cc2ccccc2)CC1)C1CCN(S(=O)(=O)c2ccc(Cl)cc2)CC1	1	-6	-14	-17	33*	-3
CN(Cc1ccccc1)C(=C(Cl)Cl)C(=C1NCCN1)[N+](=O)[O-]	1	-3	-9	-9	34*	3
CC1CCC(NC(=O)c2ccc(-n3cncn3)c([N+](=O)[O-])c2)CC1 (stereo not given)	1	-4	-7	27	36*	1
O=C(CCN1CCc2ccccc2C1)Nc1ccccc1	0	0	-24	-36	57*	-4
CC1CCc2noc(NC(=O)c3cc(=O)c4cc(Br)ccc4o3)c2C1 (stereo not given)	.	.	.	.	.	-39*
CCn1c(COc2cc(C)ccc2Cl)n[nH]c1=S	.	.	.	.	.	-2
COc1ccc(S(=O)(=O)NCc2cn3c(C)csc3n2)cc1F	0	-2	8	2	32*	0
CC(C)(CO)N=C1NS(=O)(=O)c2cc([N+](=O)[O-])ccc21	0	?	0	90*	15	9
COc1ccccc1C(=O)NC1CC2CCCC(C1)N2Cc1ccccc1 (stereo not given)	.	3	.	-39	.	1
CCC(C(=O)Nc1cc(OC)c(NC(=O)c2ccccc2)cc1OC)c1ccccc1 (stereo not given)	-1	1	16	-3	42*	2
Cc1c(NC(=O)CSc2ccccc2F)c(=O)n(-c2ccccc2)n1C	-1	-3	46*	0	-16	-6
CC(C)(C)C(=O)NCc1ccc(-c2csc(NC3CC3)n2)s1	.	.	.	.	.	2
CCOC(=O)c1cccc(NC(=O)CCn2c(=O)oc3ccccc32)c1	-2	-1	-14	-6	32*	-6
CCC(Cc1ccccc1)NC(=O)CN(C)S(=O)(=O)c1ccc2c(c1)c(=O)n(C)c(=O)n2C (stereo not given)	0	-1	52*	-7	23	-1
Cc1cc(Nc2ccccc2)nn1C(=O)c1ccc([N+](=O)[O-])cc1	0	4	-5	56*	1	-5
COc1cc(NC(=O)Cn2nc(-c3ccccc3)c3c(c2=O)CCCC3)cc(OC)c1	.	.	.	.	.	6
CC(NC(=O)COC(=O)CCc1ccccc1)c1ccccc1 (stereo not given)	-1	-2	-25	-9	35*	-2
CCn1cc(S(=O)(=O)Nc2ccc(F)cc2C)cn1	.	.	.	.	.	-2
CN(c1ccccc1)S(=O)(=O)c1ccc(C(=O)NCc2ccccc2CN2CCCC2)cc1	0	-2	-20	-37	0	-2
C/C=C/C=C/C(=O)NC1CC2CCC1(C)C2(C)C (stereo not given)	.	.	.	.	.	4
COc1cc2ccccc2nn1	1	-2	12	-6	-5	-15
CCCCc1c(CCC)c(=N)c2ccccc2n1C	0	-2	9	-24	2	-37*
CC(C)CCCN1CCN=C1Nc1ccccc1	0	1	8	-15	39*	-7
SMILES	D2 ag-1	D2 ag-2	D2 PAM-1	D2 PAM-2	D2 antagonist	LDHA inh
COCCCNc1nc2ccccc2nc1N(C)S(=O)(=O)c1ccc(C)cc1	.	.	.	.	.	19
O=C(CCN1CCc2ccccc2C1)Nc1cccc(F)c1	3	-4	.	-27	60*	-3
CCOCCCNCc1ccc(OC)c(OC)c1	-1	-1	-6	-13	36*	-25
c1ccc(N2CCN(c3ncnc4nc[nH]c34)CC2)cc1	.	.	.	.	.	-5
COC(=O)c1cccc(S(=O)(=O)Oc2ccc3ccc(=O)oc3c2)c1	.	.	.	.	.	4
COc1cc(-c2cc(=O)c3c(O)c(OC)c(OC)c(O)c3o2)ccc1O	0	9	17	88*	0	17
CCCOc1ccc(-c2c(C(=O)N/N=C/c3ccc(C)o3)nnn2-c2nonc2N)cc1	0	-1	90*	-6	-1	-13
Cc1nc2sccn2c(=O)c1S(=O)(=O)Nc1ccc(N2CCN(C(=O)C(C)C)CC2)cc1	-1	3	51*!	1	-5	0
CCn1c(SCC(=O)Nc2cccc(NC(C)=O)c2)nnc1-c1ccco1	0	-1	-1	-7	-13	-10
CC1CCCCC1NC(=O)c1ccc(C#N)cc1 (stereo not given)	.	.	.	.	.	0
Cc1c(CC(=O)Nc2ccc3c(c2)OCO3)c(=O)oc2c(C)c(O)ccc12	.	.	.	.	.	13
CN(C)C(Cc1ccccc1)C(=O)c1cc2ccccc2o1 (stereo not given)	.	.	.	.	.	12
[O-][n+]1c2c(nn1-c1ccccc1Cl)-c1nonc1CC2	1	0	-14	3	15	-2
COc1ccc(S(=O)(=O)N2CCN(C3CCCCCCC3)CC2)cc1	-2	-1	-6	-1	34*!	-11
Cc1sc(N2CCCC2)nc1-c1ccc(NS(C)(=O)=O)cc1	.	.	.	.	.	-11
COCCN(CC(=O)Nc1cccc(C)c1C)C(=O)c1ccc2c(c1)OCO2	-1	-4	-1	-7	-8	-1
COc1cc(N)c(Cl)cc1C(=O)OCC(=O)N1CCc2ccccc21	1	1	7	-3	-3	-5
COc1ccc(/C(O)=C2/C(=O)C(=O)N(c3ccccn3)C2c2ccc(OC)c(OC)c2)cc1 (stereo not given)	0	-6	-1	-6	3	-4
Clc1cccc(Cn2c(-c3cncs3)nc3ccccc32)c1	.	.	.	.	.	5
CCOC(=O)C1(C)C=C(Nc2ccc(O)cc2)C(=O)N1c1ccc(O)cc1 (stereo not given)	-1	?	-1	104*	-4	27
CCOC(=O)C1=C(C)OC(N)=C(C#N)C1c1c(C)nn(-c2ccccc2)c1Cl (stereo not given)	1	-4	4	6	11	6
O=C(O)COc1ccc2c3c(c(=O)oc2c1)CCC3	0	-5	2	-20	39*	-2
CC1=C/C(=N/NC(=S)Nc2c(C)cccc2C)CC1	.	.	.	.	.	6
Clc1ccc(SCCOCCN2CCc3ccccc3C2)cc1	0	-3	-23	-8	50*	4

Screening data deposited in PubChem by National Center for Advancing Translational Sciences (NCATS).
